Results published in PubChem BioAssay (NCATS).
Records with an inconclusive call do not appear. The source made the active and inactive calls. Unless noted, calls follow the shape of the dose curve; as a rule, active = well fitted cell-killing curve with a large enough effect; inconclusive = small, poorly fitted or top-dose-only effect, or effect the other way; inactive = no such curve, though single readings can be large or run the other way.

Key:
[1] = Quantitative High-Throughput drug screen in 47 multiple myeloma cell lines against the NCATS MIPE library collection: VP6_DJ cell viability assay (AID 1919867); also: nearly all actives have a fitted effect of over 40% in size
In short: (§1)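 ATP-based luminescence (CellTiter-Glo, 5 min RT incubation) quantified surviving cells following two days' treatment with MIPE 4.0 agents at 37 °C, 5% CO2.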

[2] = Quantitative High-Throughput drug screen in 47 multiple myeloma cell lines against the NCATS MIPE library collection: UTMC2_PLB cell viability assay (AID 1919868); conditions: CellTiter-Glo ATP luminescence, 48 h; viability (% of DMSO control): at 45.8 µM (top of the series) unless noted; also: nearly all actives have a fitted effect of over 55% in size
In short: as §1

[3] = Quantitative High-Throughput drug screen in 47 multiple myeloma cell lines against the NCATS MIPE library collection: PE2_PLB cell viability assay (AID 1919869); also: nearly all actives have a fitted effect of over 35% in size
In short: as §1

[4] = Quantitative High-Throughput drug screen in 47 multiple myeloma cell lines against the NCATS MIPE library collection: PCM6_Riken cell viability assay (AID 1919870); also: nearly all actives have a fitted effect of over 30% in size
In short: as §1

[5] = Quantitative High-Throughput drug screen in 47 multiple myeloma cell lines against the NCATS MIPE library collection: OPM2_DSMZ cell viability assay (AID 1919872); also: nearly all actives have a fitted effect of over 30% in size
In short: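 CellTiter-Glo ATP luminescence gave viability after 48 h compound treatment at 37C of 500 multiple myeloma cells per well. Normalisation used DMSO-only wells as 100% and media-only wells as 0% viability; primary qHTS of approved and investigational drugs.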

[6] = Quantitative High-Throughput drug screen in 47 multiple myeloma cell lines against the NCATS MIPE library collection: KMS11_JCRBsus cell viability assay (AID 1919873); also: nearly all actives have a fitted effect of over 50% in size
In short: as §1

[7] = Quantitative High-Throughput drug screen in 47 multiple myeloma cell lines against the NCATS MIPE library collection: KMS28BM_JCRB cell viability assay (AID 1919874); also: nearly all actives have a fitted effect of over 35% in size
In short: as §1

[8] = qHTS drug screen for cell cycle checkpoint inhibitors in PARPi-resistant BRCA-mutant ovarian cancer cell lines. (AID 1963452; calls by dose curve); conditions: PEO1/OlaR viability, CellTiter-Glo luminescence, 96 h; for Z-AUC: stronger effect = lower value
In short: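 PEO1, PEO4 and PEO1/OlaR ovarian cancer cells, 600 per well, exposed 96 h at 37C to a dilution series. Viability read by CellTiter-Glo luminescence, normalized to DMSO and empty wells; activity summarized as Z-AUC.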

[9] = qHTS for identification of novel therapeutic agents for treatment of microphthalmiaassociated transcription factor (MiT) renal cell carcinoma (RCC) (AID 1963991; calls by dose curve;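 as to z-score: curves scaled with 100% = DMSO viability and 0% = empty wells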); conditions: CellTiter-Glo, 48 h; for Potency: active = Z-AUC below -0.8 in all three lines; for z-score: stronger effect = lower value
In short: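 UOK109/UOK124/UOK145 (TFE3 fusions, three partners); 500 cells/well; MIPE v4.0, 1912 cpds, 11 conc.; 48 h, 37 C; CellTiter-Glo, 15 min RT; lum. Norm.: DMSO 100%, empty 0%.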

[10] = measured here: PEO1 parental Z-AUC
[11] = TFE3-RCC UOK109 viability, measured here: UOK109 Z-AUC
[12] = TFE3-RCC viability, measured here: UOK124 Z-AUC
[13] = TFE3-RCC viability, measured here: UOK145 Z-AUC
Potency is read from the fitted curve at half-maximal effect.

Compound	Potency [1]	Potency [2]	Potency [3]	Potency [4]	Potency [5]	Potency [6]	Potency [7]	Z-AUC [8]	Z-AUC [8, 10]	Z-AUC ([8]; measured here: PEO4 Z-AUC)	Potency ([9]; TFE3-RCC UOK109 viability)	z-score [9, 11]	z-score [9, 12]	z-score [9, 13]	Potency [8]
CC(C)c1cc(-c2n[nH]c(=O)n2-c2ccc3c(ccn3C)c2)c(O)cc1O	20.9 nM (active)	52.6 nM (active)	37.2 nM (active)	23.5 nM (active)	41.8 nM (active)	16.6 nM (active)	41.8 nM (active)	-0.89 (inactive)	-1.07	0.105	74.3 nM (active)	-1.34	-0.923	-1.27	
Cc1cnc(-c2cnc(NCCNc3ccc(C#N)cn3)nc2-c2ccc(Cl)cc2Cl)[nH]1	10500 nM (active)	13200 nM (active)	23500 nM (active)	13200 nM (active)				1.35 (inactive)	0.904	0.844					
CC[C@H](CO)Nc1nc(NCc2ccccc2)c2ncn(C(C)C)c2n1	18700 nM (active)	23500 nM (active)	14800 nM (active)	9350 nM (active)		20900 nM (active)		0.956 (inactive)	1.03	1.29					
COC(=O)[C@]12CCC(C)(C)C[C@@H]1[C@@H]1C(=O)C=C3[C@@]4(C)C=C(C#N)C(=O)C(C)(C)[C@@H]4CC[C@@]3(C)[C@]1(C)CC2	264 nM (active)	372 nM (active)	332 nM (active)	332 nM (active)			264 nM (active)				1180 nM (active)	-1.73	-1.69	-1.96	
NC1(Cc2ccc(Cl)cc2)CCN(c2ncnc3[nH]ccc23)CC1	3720 nM (active)	264 nM (active)	7430 nM (active)	5900 nM (active)			4180 nM (active)	-0.805 (inactive)	-1.02	-1.03					
CNC(=O)c1ccc(N2C(=S)N(c3cnc(C#N)c(C(F)(F)F)c3)C(=O)C23CCC3)cc1F	1050 nM (active)	3320 nM (active)	1050 nM (active)	833 nM (active)		inactive	inactive	0.293 (inactive)	-0.208	0.0749					
CC(C)c1ccc(Cn2ccc3c4c(N)nc(NC5CC5)nc4ccc32)cc1	3320 nM (active)	1870 nM (active)	2350 nM (active)	5900 nM (active)	6620 nM (active)	1050 nM (active)	1660 nM (active)	-1.65 (inactive)	-2.21	-2.38					
C=CCn1c(=O)c2cnc(Nc3ccc(N4CCN(C)CC4)cc3)nc2n1-c1cccc(C(C)(C)O)n1	372 nM (active)	148 nM (active)	235 nM (active)	469 nM (active)	1180 nM (active)		418 nM (active)		-1.63	-1.42					138 nM (active)
COc1ccc(C=Cc2cc(OC)c(OC)c(OC)c2)cc1O	inactive	inactive	inactive	inactive	inactive		inactive								
COc1cc(OC2CCN(C)CC2)ccc1Nc1ncc2c(n1)n(C1CCCC1)c(=O)n2C	4180 nM (active)	7430 nM (active)	9350 nM (active)	10500 nM (active)		16600 nM (active)	16600 nM (active)	0.704 (inactive)	0.287	0.275					
CC(O)C1C(=O)N2C(C(=O)O)=C(SC3CNC(C(=O)N(C)C)C3)C(C)C12 (stereo not drawn)	2640 nM (active)	inactive	inactive	inactive		inactive	inactive					0.648	0.116	0.637	
CC(=O)OCC(=O)[C@@]1(O)[C@H](C)C[C@H]2[C@@H]3C=C(C)C4=Cc5c(cnn5-c5ccccc5)C[C@]4(C)[C@@H]3[C@@H](O)C[C@@]21C	9350 nM (active)	11800 nM (active)	8330 nM (active)	3320 nM (active)			inactive	-0.679 (inactive)	0.732	-0.158					
CN1CCN(c2cc(C(=O)Nc3ccc4c(c3)-c3c(c(C(N)=O)nn3-c3ccc(F)cc3)CC4)c(Cl)cn2)CC1	2960 nM (active)	2090 nM (active)	1480 nM (active)	2640 nM (active)	26400 nM (active)	8330 nM (active)	8330 nM (active)	0.539 (inactive)	0.439	-0.0103					
Nc1ncnc2c1c(-c1cnc3[nH]ccc3c1)nn2C1CCCC1	372 nM (active)	526 nM (active)	1320 nM (active)	1480 nM (active)	935 nM (active)		4180 nM (active)	-1.87 (inactive)	-2.04	-1.31	264 nM (active)	-2.06	-1.51	-1.32	
Cn1cc(-c2[nH]c3cc(NC(=O)[C@H](N)C4CCCCC4)cc4c3c2C=NNC4=O)cn1	1870 nM (active)	74.3 nM (active)	372 nM (active)	1050 nM (active)	7430 nM (active)	2640 nM (active)	1320 nM (active)	-0.173 (inactive)	-0.184	-0.421					
CC(C)c1ccccc1Cc1cc(C(=O)Nc2ccc(S(=O)(=O)c3ccccc3C(C)(C)C)cc2)c(O)c(O)c1O	5260 nM (active)	4690 nM (active)	5260 nM (active)	7430 nM (active)		5260 nM (active)	10500 nM (active)	0.413 (inactive)	0.393	0.535					
